The record followed here is PubChem BioAssay (NCATS).

Inconclusive results are not listed. Unmarked numbers belong to inactive results. Activity calls are given as the source filed them. The call rests on the fitted dose curve; in most records, active means well fitted inhibition curve with a large enough effect; inconclusive means small, poorly fitted or top-dose-only effect; inactive means flat fitted curve, though single readings scatter.
On the % scale 0 is the no-effect control and ±100 the full control effect; potency means the concentration at half of the fitted maximal effect.

A short description of this test: qHTS to identify inhibitors of the type 1 interferon - major histocompatibility complex class I in skeletal muscle: primary screen against the NCATS Pharmaceutical Collection (AID 1347407). Conditions: human skeletal muscle cells, IFN-b-induced MHC-I HiBiT luminescence, 24 h; series mostly up to 45.9 µM; activity change, negative = inhibition: at the top concentration. An excerpt: Assay Submitter (PI): Travis B. Kinder Ph.D. & James Inglese Ph.D.
Assay Development and Screening Technology Laboratory (ADST)
National Center for Advancing Translational Sciences (NCATS), Rockville, MD
National Institute of Health (NIH), Bethesda, Maryland
Idiopathic inflammatory myopathies, collectively referred to as myositis, are a group of rare autoimmune diseases characterized by skeletal muscle inflammation, weakness, and usually accompanied by systemic pathologies of the skin, lungs, or vasculature. Current immunosuppressive therapies and glucocorticoids are often not curative and are accompanied by harsh side effects, especially in children with juvenile myositis. We initiated a drug repurposing and development program to identify more targeted, less toxic therapeutics to treat myositis. Although its cause is not known, muscle from a subset of patients have an abundance of the inflammatory type 1 interferon (IFN) and a down-stream product major histocompatibility complex class I (MHC class I), which are both thought to contribute to damage and weakness. We conducted quantitative high throughput screening on 6,576 compounds (4,679 unique) through a series of cell-based assays to identify those that inhibit the IFN-stimulated expression of MHC class I in muscle precursor cells (myoblasts). The compound identification and evaluation strategy utilized a primary screen with reporter-tagged MHC class I in genome-engineered myoblasts, ATP content counter screen for viability, HLA-ABC immunofluorescence secondary screen, and HLA-B RT-qPCR tertiary screen.
The primary screen utilized CRISPR/Cas9 genome-engineering of immortalized human myoblasts, C25cl48, where a pro-luminescent reporter HiBit was fused to the C-terminus of endogenous MHC class I allele HLA-B*08:01 (HLA-B HiBit myoblasts). HiBit is an 11 amino acid fragment of NanoLuc luminescent reporter (Promega Corporation), and when complexed to the larger LgBit fragment, the reconstituted enzyme produces light in the presence of furimazine substrate (Schwinn et al., 2018). Briefly, HLA-B HiBit myoblasts were plated into 1536-well plates, treated with 4.0 ng/ml human IFN-beta and 2,816 compounds from the NCATS Pharmaceutical Collection (NPC) that contains all drugs approved in the US, EU, and Japan (Huang et al., 2011) in an 8-point, 1:5 titration with a high final concentration of 46 uM. After 24 hrs of treatment, cells were assayed by Nano-Glo HiBiT Lytic Detection System (Promega) and luminescence measured by a ViewLux 1430 Ultra HTS (Perkin Elmer).
Huang R, Southall N, Wang Y, Yasgar A, Shinn P, Jadhav A, Nguyen D-T, Austin CP. 2011. The NCGC pharmaceutical collection: a comprehensive resource of clinically approved drugs enabling repurposing and chemical genomics. Sci Transl Med 3:80ps16. doi:10.1126/scitranslmed.3001862
Schwinn MK, Machleidt T, Zimmerman K, Eggers CT, Dixon AS, Hurst R, Hall MP, Encell LP, Binkowski BF, Wood K V. 2018. CRISPR-Mediated Tagging of Endogenous Proteins with a Luminescent Peptide. ACS Chem Biol 13:467-474. doi:10.1021/acschembio.7b00549
PROTOCOL TABLE (as described by Inglese et al., 2007)
SEQUENCE No. (e.g., 1, 2, 3, etc.); […] (e.g., Cells, Incubation, Reagent, etc.); VALUE; DESCRIPTION
1a; Cells; 5 uL; Use a Multidrop Combi (Thermo Scientific) to seed 350 cells/well into nine Greiner 1536 well white/solid bottom, high base, TC plates in 5 ul/well of iHSKM growth medium (GM) without dexamethasone into columns 1+2. Add metal lids with gas-exchange holes
1b; Cells; 5 uL; Use a Multidrop Combi (Thermo Scientific) to seed 350 cells/well into nine Greiner 1536 well white/solid bottom, high base, TC plates in 5 ul/well of iHSKM GM without dexamethasone + 4 ng/ml IFN-b into columns 3 - 48. Add metal lids with gas-exchange holes
2; Incubate; 1 hr; Incubate at 37 C, 5% CO2, 95% RH
[…]
As to `CCN(CC)CCCC(C)Nc1c2ccc(Cl)cc2nc2ccc(OC)cc12` (stereo not given), the “activity change, negative = inhibition” value is 4.28%. Same read-out and setting: then `CC(O)CN(CCN(CC(C)O)CC(C)O)CC(C)O` (stereo not given), with 1.17%; and `COc1cc2[nH]c(=O)[nH]c(=O)c2cc1OC`, with -9.49%; and `COc1cc(C)c(Cc2cnc(N)nc2N)cc1OC`, with -2.85%. On the same count and under the same terms, the value for `O=c1cc(CO)occ1O` was 5.1%. On the same count and under the same terms, the value for `COc1ccccc1O` was 13.6% [at 92.2 µM]; that for `Cc1ccc2nc(N)[nH]c(=O)c2c1Sc1ccncc1` was -12%. In the case of `CNCCC(Oc1ccc(C(F)(F)F)cc1)c1ccccc1` (stereo not given), the “activity change, negative = inhibition” value is -24.8%. For the molecule `CCCCN(CCCC)CC(O)c1cc(Cl)cc2c1-c1ccc(Cl)cc1/C2=C/c1ccc(Cl)cc1` (stereo not given), the “activity change, negative = inhibition” value is -18.8%. As to `CC1(C)OC(=O)NC1=O`, the “activity change, negative = inhibition” value is 0.0854%. On the same count and under the same terms, the value for `CN1[C@@H]2CC[C@H]1CC(OC(=O)C(O)c1ccccc1)C2` (stereo not given in full) was 5.2%. For `Cc1ccc(C(C)C)cc2c(C)ccc1-2`, the “activity change, negative = inhibition” value is -2.05%.

With `NCC(=O)CCC(=O)O`, the “activity change, negative = inhibition” value was 2.19%. As to `O=C(O)COc1nn(Cc2ccccc2)c2ccccc12`, the “activity change, negative = inhibition” value was -5.31%.

Take `NC(=O)c1ncn([C@@H]2O[C@H](CO)[C@@H](O)[C@H]2O)n1`: the “activity change, negative = inhibition” value was 2.17%. Consider `CC12CCC(CC1)C(C)(C)O2`, for which the “activity change, negative = inhibition” value was -0.113%. Still for that read-out and setting: then `COc1ccc(Cl)cc1C(=O)NCCc1ccc(S(=O)(=O)NC(=O)NC2CCCCC2)cc1`, with 0.994%; and `COc1ccc(S(=O)(=O)Nc2nnc(CC(C)C)s2)cc1`, with -17.6%.

Consider `C[C@@H]1CC[C@@]2(OC1)O[C@H]1C[C@H]3[C@@H]4CC[C@H]5C[C@@H](O)CC[C@]5(C)[C@H]4CC(=O)[C@]3(C)[C@H]1[C@@H]2C`, for which the activity change, negative = inhibition is -0.255% [at 3.83 µM]. `CCCCN(CCCC)CCCOC(=O)c1ccc(N)cc1`: the “activity change, negative = inhibition” value is 0.733%. Same read-out and setting: the value for `O=c1[nH]c(=O)c2[nH]c(=O)[nH]c2[nH]1` was -11.3% [at 9.18 µM]; that for `C[C@H]1O[C@H](O[C@H]2[C@H](O)[C@@H](O)[C@@H](O[C@H]3[C@H](O)[C@@H](O)[C@H](O)O[C@@H]3CO)O[C@@H]2CO)[C@H](O)[C@@H](O)[C@@H]1N[C@H]1C=C(CO)[C@@H](O)[C@H](O)[C@H]1O` was 4.45%; that for `O=c1cc[nH]c(=O)[nH]1` was -5.7%.

On to `CCN(CC)CCNC(=O)c1c(C)[nH]c(/C=C2\C(=O)Nc3ccc(F)cc32)c1C`, for which the Potency is 10.5 µM (active). `CC1(C)[C@@H]2CC[C@@]1(C)C(=O)C2`: the “activity change, negative = inhibition” value was 5.21%. For `CCCCCCCCCCCCCCCCCCOCC(O)CO` (stereo not given), the “activity change, negative = inhibition” value is -5.35%. Still for that read-out and setting: then `O=C(CCCN1CCN(c2ccccn2)CC1)c1ccc(F)cc1`, with -4.76%. On the same count and under the same terms, the value for `CC(O)COc1ccccc1` (stereo not given) was -6.42%. As to `CN1CCOC(c2ccccc2)c2ccccc2C1` (stereo not given), the “activity change, negative = inhibition” value was -7.15%.

Consider `OC[C@H]1O[C@@H](O[C@@H]2[C@@H](CO)O[C@](O)(CO)[C@H]2O)[C@H](O)[C@@H](O)[C@H]1O`, for which the “activity change, negative = inhibition” value is 1.38%.

In the case of `CC(C)(O)c1ccccc1CC[C@@H](SCC1(CC(=O)O)CC1)c1cccc(/C=C/c2ccc3ccc(Cl)cc3n2)c1`, the “activity change, negative = inhibition” value was 3.03%.

For the molecule `CCN(CC)CCNC(C(=O)OCCC(C)C)c1ccccc1` (stereo not given), the “activity change, negative = inhibition” value is -13%. With `C[C@H](NC(CCc1ccccc1)C(=O)O)C(=O)N1CCC[C@H]1C(=O)O` (stereo not given in full), the “activity change, negative = inhibition” value was 0.0197%.

As to `C[C@](N)(Cc1ccc(O)cc1)C(=O)O`, the activity change, negative = inhibition was -0.196% [at 3.83 µM]. Same read-out and setting: then `C[C@@H]1CN(c2c(F)c(F)c3c(=O)c(C(=O)O)cn(C4CC4)c3c2F)C[C@H](C)N1`, with -3.67% [at 19 µM].

Turning to `CN1CCC[C@@H]1Cc1c[nH]c2ccc(CCS(=O)(=O)c3ccccc3)cc12`, the “activity change, negative = inhibition” value was 1.22%.

Regarding `CCn1cc(C(=O)O)c(=O)c2cnc(N3CCNCC3)nc21`, the “activity change, negative = inhibition” value was -0.61%. With `CC/C=C(\C(=O)N[C@@H]1C(=O)N2C(C(=O)OCOC(=O)C(C)(C)C)=C(COC(N)=O)CS[C@H]12)c1csc(N)n1`, the Potency entry is “inactive”. With `CNCCCC1c2ccccc2C=Cc2ccccc21`, the “activity change, negative = inhibition” value is -5.68%. Turning to `Oc1ccc(C(O)CNCCCCCCNCC(O)c2ccc(O)c(O)c2)cc1O` (stereo not given), the “activity change, negative = inhibition” value is 3.74%.
